# High-throughput results from PubChem BioAssay.
# This is a sample that favours compounds with a hit; in the whole collection about 10% have one here.
# Six1-Eya2 inh – qHTS Assay for Inhibitors of the Six1/Eya2 Interaction; Homeobox protein SIX1 (Homo sapiens) + Protein phosphatase EYA2 (Homo sapiens), …; AlphaScreen GST-Six1/His-Eya2 binding, biochemical; hits give low values; activity change, % (test concentration not listed); actives 0.56% (n = 360,000); AID 651725, 2012; in the data active = activity change below about -65%; inconclusive = mostly about -30% to -63%; note: % is set by controls: 0 for no effect and ±100 for the full control effect
#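 Compounds are tested against tagged Six1 and Eya2 proteins bridged by glutathione donor and nickel acceptor beads; after a one-hour incubation at 37 °C without light, AlphaScreen emission is recorded.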
# HP1b chromo inh – HTS for Inhibitors of HP1-beta Chromodomain Interactions with Methylated Histone Tails. Chromobox protein homolog 1 (Homo sapiens), P83916. actives 0.56% (n = 390,000). AID 540317, 2011. AlphaScreen HP1-beta / biotin-H3K9me3 peptide binding. Potency, µM (doses to about 114 µM), for inactives: at the top dose activity change, negative = inhibition, hits mostly inhibitors; note: potency is the fitted concentration of half-maximal effect; nearly all actives have a fitted effect of over 70% in size
# Target sequence (P83916 whole entry, looked up): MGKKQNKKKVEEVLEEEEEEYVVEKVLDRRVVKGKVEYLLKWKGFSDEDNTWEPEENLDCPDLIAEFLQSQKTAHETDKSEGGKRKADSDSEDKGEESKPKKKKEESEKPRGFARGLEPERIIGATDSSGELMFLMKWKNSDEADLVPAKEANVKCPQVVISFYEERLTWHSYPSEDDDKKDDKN
#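 Compound inhibition of the preformed complex between 50 nM HP1-beta and 50 nM biotinylated H3K9me3 peptide was read by AlphaScreen. Buffer was PBS pH 7.4 with 0.01% Tween-20. Incubations ran 30 min at room temperature, with 10 ug/mL donor/acceptor beads.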
# JMJD2A Tudor inh – qHTS Assay for Inhibitors of JMJD2A-Tudor Domain; AlphaScreen JMJD2A-Tudor / H3K4me3 peptide binding; AID 504339, 2011; Lysine-specific demethylase 4A (Homo sapiens), O75164; actives 4.4% (n = 390,000); Potency, µM (top dose mostly 114 µM), for inactives: top-dose activity change, negative = inhibition, actives largely listed as inhibitors; note: potency is the fitted concentration of half-maximal effect; % is set by controls: 0 for no effect and ±100 for the full control effect; nearly all actives have a fitted effect of over 50% in size
# BAZ2B inh – qHTS Assay for Inhibitors of BAZ2B; Bromodomain adjacent to zinc finger domain protein 2B (Homo sapiens), Q9UIF8; actives 4.4% (n = 360,000); AlphaScreen BAZ2B-H3K14Ac peptide displacement; Potency, µM (highest dose often 114 µM), without a hit: at the top dose activity change, negative = inhibition, actives largely listed as inhibitors; note: potency is the fitted concentration of half-maximal effect; % is set by controls: 0 for no effect and ±100 for the full control effect; nearly all actives have a fitted effect of over 60% in size
#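 Compounds, titrated to a top concentration of 110 uM, were incubated 30 min at room temperature with preformed BAZ2B/acetyl-K14 H3 peptide complex (50 nM each). Proximity signal was measured by AlphaScreen after 20 min with beads.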
# CtBP-E1A blk – qHTS Assay for Inhibitors of the CtBP/E1A Interaction; CtBP / adenovirus E1A interaction (AlphaScreen); AlphaScreen GST-E1A/His-CtBP binding, 1536-well; hits give low values; activity change, % (no concentration beside the values); actives 0.49% (n = 340,000); in the data active = activity change below about -65%; inconclusive = mostly about -30% to -63%; note: % is set by controls: 0 for no effect and ±100 for the full control effect
#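 GST-E1A and His-tagged CtBP (125 nM each as 5X stock) were preincubated with pin-transferred compound for 2 h at 37 °C in the dark, then glutathione donor and nickel acceptor beads were added for 1 h before AlphaScreen reading.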
# G9a inh – qHTS Assay for Inhibitors of Histone Lysine Methyltransferase G9a; AID 504332, 2011; actives 8.8% (n = 350,000); Histone-lysine N-methyltransferase EHMT2 (Homo sapiens), Q96KQ7; G9a H3K9 monomethylation, AlphaScreen, 2 h; Potency, µM (titrated, usually from 102 µM), for the others: top-dose activity, negative = inhibition, actives largely listed as inhibitors; note: potency is the fitted concentration of half-maximal effect; % is set by controls: 0 for no effect and ±100 for the full control effect; nearly all actives have a fitted effect of over 75% in size
# Target sequence (Q96KQ7 913-1193 limits assumed): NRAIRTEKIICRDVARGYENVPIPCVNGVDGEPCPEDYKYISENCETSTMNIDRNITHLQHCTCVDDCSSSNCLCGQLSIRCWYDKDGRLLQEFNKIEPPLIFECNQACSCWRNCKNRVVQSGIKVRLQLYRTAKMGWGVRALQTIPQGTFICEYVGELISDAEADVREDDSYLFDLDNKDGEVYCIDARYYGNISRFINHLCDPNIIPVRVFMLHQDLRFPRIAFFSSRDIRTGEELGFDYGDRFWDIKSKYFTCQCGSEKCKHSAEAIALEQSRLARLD
#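 Step 1: enzyme (final 20 nM) with compound, 15 min RT. Step 2: substrate peptide 500 nM and SAM 20 uM, 2 h RT. Step 3: anti-H3K9me1 antibody and AlphaScreen beads, 10 min, then plate read.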
# The depositor's hits bear a star; ? = inconclusive; . = no result given; [ ] = dose if it differs, or a comment. Unless noted, calls come from the whole dose curve; as a rule, active = well fitted inhibition curve with a large enough effect; inconclusive = small, poorly fitted or top-dose-only effect; inactive = no such curve, though single readings can be large or run the other way.
SMILES,Six1-Eya2 inh,HP1b chromo inh,JMJD2A Tudor inh,BAZ2B inh,CtBP-E1A blk,G9a inh
O=C(NNc1ccccc1F)C1CCC1,4,61%,-13%,-5%,8,50µM*
CCOC(=O)N1CCN(C(=O)CNC2CCCCCCC2)CC1,3,29%,32µM*,50µM*,.,32µM*
Cc1cccc(-c2noc(-c3ccccc3C(=O)NCc3ccco3)n2)c1,-7,5%,?,50µM*,4,?
COc1ccc2oc(C)c(C(=O)NN)c2c1,0,24%,-23%,-11%,-4,10µM*
O=C(OCc1nc2ccccc2[n+]([O-])c1C(=O)c1ccccc1)c1cccs1,-9,-18%,79µM*,?,-16,?
Cc1ccccc1CNC(=O)C1CCCN(c2nnc(-n3c(C)ccc3C)s2)C1 (stereo not drawn),.,35%,-31%,-8%,.,4%[59 µM]
O=C(C1CCCN(S(=O)(=O)c2cccc3nonc23)C1)N1CCN(c2cccc(C(F)(F)F)c2)CC1 (stereo not drawn),.,-1%,-24%,?,.,?
Cc1nc2nc(NC(=O)C(C)(C)C)[nH]n2c(=O)c1Cc1ccccc1,.,36%,-4%,-4%,.,-34%[59 µM]
COc1ccc(CCNC(=O)c2c(C)oc3ncn(CC(C)C)c(=O)c23)cc1OC,.,8%,-19%,0%[57.1 µM],.,6%[59 µM]
O=c1c(-c2cccs2)nc2cncnc2n1Cc1ccc(F)cc1,.,.,.,.,.,4%[0.501 µM]
O=C(CSc1nc2ccccc2nc1Cc1ccc(F)cc1)Nc1ccc2c(c1)OCO2,.,14%[57 µM],-13%,-1%,.,8%[59 µM]
COc1cccc(/C=N/NC(=O)CCn2c3ccccc3c3ccccc32)c1,6,27%,8%,-25%,3,18µM*
O=C1/C(=C/c2ccc(F)cc2)SC(=S)N1Nc1ncc(C(F)(F)F)cc1Cl,-14,-5%,63µM*,-4%,?,45µM*
CCOC(=O)CCCCC(=O)c1[nH]c(=O)[nH]c1C[n+]1ccccc1,.,.,.,-8%,.,?
C/C(CCc1oc2ccccc2c1-c1ccc(C)o1)=N/O,-15,-28%,56µM*,?,-10,?
O=C(Nc1cccc(Br)c1)N1CCN2CCCCC2C1 (stereo not drawn),.,37%,2%,?,.,?
COc1nc(-c2ccc(C)cc2)ccc1-c1noc(-c2ccc(C(C)(C)C)cc2)n1,.,33%,-1%,1%,.,19%[59 µM]
CC1Cc2ccccc2N1Cc1nc2scc(-c3cccs3)c2c(=O)[nH]1 (stereo not drawn),-7,22%,-15%,-32%,-6,45µM*
Cc1ccc(C(=O)Nc2onc3c2CCCC3)cc1,.,31%,-11%,0%,.,-7%[59 µM]
COc1ccc(S(=O)(=O)Nc2ccc(N(C)C(C)=O)cc2)cc1,5,16%,-19%,11%,-1,21%[59 µM]
COc1ccc(CNC(=O)N2CCN(c3cccc(C)c3C)CC2)cc1OC,-5,29%,-4%,-23%,-8,12%
COc1cccc(-c2sc3cc(OC)c(OC)cc3c2-c2ccc(OCCN3CCCCC3)cc2)c1,-27,?,32µM*,.,?,.
CCCN1C(=O)/C(=C/c2c(N3CCNC(=O)C3CC(=O)OCC)nc3c(C)cccn3c2=O)SC1=S (stereo not drawn),-17,-15%,-23%,?,6,?
Brc1ccc(OCc2nc(-c3ccccn3)n[nH]2)cc1,-91*,30%,40µM*,28µM*,-93*,44%
O=C(CCC(=O)N1CCSc2ccccc21)NCc1ccccc1Cl,.,43%,-2%,-18%,.,9%[59 µM]
SMILES,Six1-Eya2 inh,HP1b chromo inh,JMJD2A Tudor inh,BAZ2B inh,CtBP-E1A blk,G9a inh
CC1(C)CC(=O)C(C=Nc2ccc(O)c(N=CC3=C(O)CC(C)(C)CC3=O)c2)=C(O)C1,2,43%,-27%,-14%,9,20µM*
Cn1c(CC2C(=O)Nc3ccc(Br)cc32)nc2ccccc2c1=O (stereo not drawn),?,31%,-15%,-4%,0,50µM*
O=C(Cn1c(NCCCO)nc2ccccc21)c1ccc(Cl)cc1Cl,1,-2%,-25%,-31%,2,79µM*
COc1cccc2sc(NNC(=O)C3=COCCO3)nc12,7,36%,-21%,4%,8,13µM*
Cc1ccccc1CNC(=O)c1cnc2sc(N3CCC(C)CC3)nn2c1=O,.,18%,0%,1%,.,-2%[59 µM]
CC(=O)c1cccc(OCc2cc(C(=O)N3C[C@H]4CC[C@H]3C4)no2)c1,-17,18%,1%,-1%,0,30%
COc1ccccc1CNc1ncnc2cc(OC)c(OC)cc12,7,49%,-29%,-16%,.,32µM*
CC(=O)NCCNC(=O)CCCc1nnc2n(C)c(=O)c3sccc3n12,.,12%,-14%,-1%,.,1%[59 µM]
Cc1cccc2nc(-c3ccco3)c(Nc3ccccc3)n12,-12,-4%,?,40µM*,.,?
C=CCOc1ccc(C2C(C(=O)c3cccs3)=C(O)C(=O)N2c2nnc(C)s2)cc1 (stereo not drawn),13,10%,?,.,29,.
CCCN1CCCc2cc(CN(CCCN3CCOCC3)C(=O)Nc3ccc(CC)cc3)ccc21,.,?,?,8.9µM*,.,13µM*
CCOC(=O)C1=C(Nc2ccccc2)OCC1=O,2,31%,-19%,8%,3,2%[59 µM]
O=C(COc1ccccc1)NCc1n[nH]c(=S)n1-c1ccccc1,5,40%,8.9µM*,-18%,-3,20µM*
Cc1ccc(S(=O)(=O)NNC(=O)c2ccccc2O)cc1,13,4%,3.2µM*,1%,-3,-9%[59 µM]
